D3 ag: qHTS of D3 Dopamine Receptor Agonist: qHTS; max activation, %; D(3) dopamine receptor (Homo sapiens), P35462; 410,000 compounds, 0.58% hits; D3R DiscoveRx beta-arrestin cells, luminescence, 90 min; in the data active = max activation above about 30%; note: 0% is about no effect
Target sequence (P35462 whole entry, looked up): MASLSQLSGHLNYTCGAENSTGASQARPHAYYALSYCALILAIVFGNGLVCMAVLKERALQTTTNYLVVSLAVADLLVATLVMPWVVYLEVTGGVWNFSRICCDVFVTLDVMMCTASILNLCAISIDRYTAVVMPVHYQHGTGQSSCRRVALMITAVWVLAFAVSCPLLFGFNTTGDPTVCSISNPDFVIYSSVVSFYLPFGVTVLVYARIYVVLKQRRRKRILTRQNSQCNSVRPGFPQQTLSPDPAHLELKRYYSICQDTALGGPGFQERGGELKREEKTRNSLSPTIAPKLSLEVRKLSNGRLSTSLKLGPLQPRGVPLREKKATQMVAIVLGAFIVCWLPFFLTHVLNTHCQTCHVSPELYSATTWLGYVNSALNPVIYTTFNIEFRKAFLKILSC
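Agonist mode: compounds and dopamine controls were applied to plated cells for 90 min at 37 degrees C after an overnight attachment at 1500 cells/well. Luminescent read-out followed 30 - 60 minutes at room temperature with DiscoveRx detection reagent.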
D1 potentiator: Potentiators of Human D1 Dopamine Receptor: qHTS; D(1A) dopamine receptor (Homo sapiens), P21728; HEK293 TREx D1 cells, calcium flux, dopamine EC20 potentiation; potentiation, % at 10 µM; 360,000 compounds, 0.036% hits; AID 504651, 2011; in the data active = potentiation above about 30%; note: 0% is about no effect
D1 antag: Antagonist of Human D 1 Dopamine Receptor: qHTS. D(1A) dopamine receptor (Homo sapiens), P21728. HEK293 TREx D1 cells, calcium flux, dopamine EC80; active compounds read low. 360,000 compounds, 3.2% hits. AID 504652, 2011. activity change, negative = inhibition, % at 10 µM; in the data active = activity change below about -30%; note: % is set by controls: 0 for no effect and ±100 for the full control effect
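Tetracycline-induced HEK293 Trex D1 cells, force-coupled to calcium, dye-loaded; compounds added and read 180 s, then EC80 dopamine added and calcium flux tracked kinetically another 180 s.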
D1 agonist: Allosteric Agonists of the Human D1 Dopamine Receptor: qHTS; D(1A) dopamine receptor (Homo sapiens), P21728; HEK293 T-REx D1 cells, calcium flux, agonist mode; activation, % at 2 µM; 360,000 compounds, 1% hits; AID 504660, 2011; in the data active = activation above about 30%; note: 0% is about no effect
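Tetracycline-induced HEK293 TREx D1 cells, force-coupled to calcium signalling, were dye-loaded with a no-wash calcium kit. Compound was pin-added after a 10 s baseline. Fluorescence was read kinetically at 1 cycle/s for 180 s, with calcium rises flagged as agonism.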
D3 antag: qHTS of D3 Dopamine Receptor Antagonist: qHTS; max response, negative = inhibition, %; D(3) dopamine receptor (Homo sapiens), P35462; AID 652054, 2013; D3R cells, DiscoveRx beta-arrestin luminescence, antagonist mode; active compounds read low; 360,000 compounds, 2.5% hits; in the data active = max response below about -50%; inconclusive = no clear call, values can overlap the other calls; note: % is set by controls: 0 for no effect and ±100 for the full control effect
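Cells expressing the human receptor were seeded at 1500 cells/well, incubated overnight at 37 degrees C in 5% CO2, then exposed to library compounds with dopamine controls for 90 minutes at 37 degrees C before luminescent detection.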
Active calls of the source: *; u = inconclusive; x = no result given. The list is not random: actives were taken first. Their share in the collection is about 6.1%.

SMILES | D3 ag | D1 potentiator | D1 antag | D1 agonist | D3 antag
Nc1ccn([C@@H]2O[C@H](CNCc3ccc(C#CCCO)cc3)[C@@H](O)[C@H]2O)c(=O)n1 | -11 | x | x | x | -21
Cc1cc(C)nc(CCNC(=O)c2cc(COc3ccc(F)cc3F)on2)n1 | 2 | 2 | -34* | 1 | 12
CC(C)(C)c1ccc(C(=O)Nc2ccc3c(c2)C(=O)NC3=O)cc1 | -2 | -5 | 7 | 2 | 60
CC(C)CCN(CC(=O)NC1CCCC1)C(=O)C(=O)Nc1ccc2c(c1)OCCO2 | 0 | -4 | -7 | 4 | 5
COc1cccc(-n2cc(C(=O)NCc3ccc(C)cc3)c3ccccc3c2=O)c1 | -12 | 4 | 5 | 1 | x
CCc1cccc(OCCOCCN2CCCC2)c1 | -3 | -5 | 9 | 1 | -71*
COC(=O)N/N=C(\C)c1ccccc1Br | 8 | -1 | -31* | -2 | -7
O=C(NCCN1CCOCC1)c1cccc(Cl)c1 | -5 | -4 | -14 | 3 | 2
CN(c1ccc(OCC(=O)OCC(=O)Nc2ccccc2)cc1)S(=O)(=O)c1cccs1 | -21 | -5 | -47* | 21 | -17
Cc1c(NC(=O)c2ccc(CN3CCc4ccccc4C3)cc2)c(=O)n(-c2ccccc2)n1C | -1 | -2 | 6 | -1 | -79*
COc1ccc(NC(=O)C(c2ccc(Cl)cc2)C(C)C)cn1 (centres undefined) | -2 | 10 | 3 | 39* | -12
COc1ccccc1N(C)S(=O)(=O)c1ccc(C(=O)Nc2ccc3nc(C)sc3c2)cc1 | 7 | -1 | -44* | 9 | 48
COc1ccccc1CN1CC(C(=O)NCc2c(F)ccc(C)c2F)CCC1=O (centres undefined) | 0 | -1 | 1 | 3 | 17
COc1ccc(CNC(=O)C/C(C)=N/NC(=O)c2cnccn2)cc1 | 3 | 9 | 8 | 35* | 10
O=C(Nc1cc(C(F)(F)F)ccc1Cl)c1cnn(-c2ccccc2)c1-n1cccc1 | 55* | 1 | 3 | 9 | x
Cc1cccc(-n2c3nc(=O)[nH]c(=O)c-3cc3c(Cl)cccc32)c1C | -20 | 0 | 27 | 16 | x
CCCCCCCCCCCCCCCCCCOP(=O)([O-])OC1CC[N+](C)(C)CC1 | 5 | x | x | x | x
COc1cccc(-n2cc(CNCc3cn(C)nc3-c3ccccc3F)cn2)c1 | 67* | -3 | -9 | 6 | 7
CCOc1ccc(NC(=O)c2cc(S(=O)(=O)N3CCC(C)CC3)cn2C)cc1 | -5 | -4 | -22 | 0 | x
O=C(Nc1ccccc1)Nc1ccc(Cl)c(S(=O)(=O)N2CCOCC2)c1 | -11 | -9 | -11 | 28 | -51*
Cc1oc(C(C)(C)C)cc1C(=O)NC1CCN(Cc2ccccc2)CC1 | -41 | -10 | 9 | 25 | -80*
COc1ccc2c(c1)N(C[C@H](C)CN(C)C)c1ccccc1S2 | -93 | x | x | x | -106*
COc1ccc(NC(=O)C2(C)Cc3c(-c4ccc5c(c4)OCO5)ccnc3O2)cn1 (centres undefined) | -18 | x | x | x | -53*
Cc1nc2c(-c3ccc(F)cc3)c(C)nn2c(C)c1CCC(=O)NCc1ccc(F)cc1 | -10 | -6 | -26 | 0 | x
CC(C)Cn1cnc2c1c(=O)[nH]c(=O)n2Cc1ccccc1 | -2 | -2 | -47* | 2 | -13
SMILES | D3 ag | D1 potentiator | D1 antag | D1 agonist | D3 antag
COc1ccccc1C(=O)N/N=C/C(C)=C/c1ccccc1 | -9 | -2 | -64* | 7 | 9
Cc1cc(=O)n2nc(N3CCCC(C(=O)NCCc4ccc(Cl)cc4)C3)sc2n1 (centres undefined) | -4 | 0 | -35* | 0 | u
Cc1oc(-c2cccc(Cl)c2)nc1CN1CCC(C(=O)NCc2ccco2)CC1 | -7 | -8 | -4 | 12 | -24
COC(=O)c1cc2c(s1)c1cnn(Cc3ccccc3F)c(=O)c1n2C | x | -4 | -21 | 5 | x
Cc1ccc(S(=O)(=O)c2nc(S(=O)(=O)c3ccccc3)sc2N2CCN(C)CC2)cc1 | -20 | -4 | -3 | 1 | -86*
CN1CCC(=O)N(CCSc2ccc(Br)cc2)CC1 | -31 | -2 | 0 | 1 | -56*
Cc1ccc(OCc2ccc(-c3nc(C#N)c(N4CCN(c5cccc(Cl)c5)CC4)o3)o2)cc1 | -6 | 0 | -7 | 0 | x
N#Cc1ccc(C23CC4CC(CC(C4)C2)C3)[nH]c1=O | 1 | -2 | 10 | 1 | 2
Cc1ccc(-n2nnnc2SCC(=O)Nc2ccc(N3CCN(C)CC3)cc2)c(C)c1 | -6 | -7 | -60* | 13 | -11
O=C(NCc1ccc2c(c1)OCO2)C1CCC(CNS(=O)(=O)c2cccc3nsnc23)CC1 (centres undefined) | 3 | x | -52* | 1 | -7
COc1ccc(CN2C(=O)c3oc4ccc(F)cc4c(=O)c3C2c2ccc(O)cc2)cc1 (centres undefined) | -10 | -3 | -36* | 1 | x
COc1ccc(-c2[nH]ncc2CN2CCC(OCc3ccccc3)CC2)c(F)c1 | 5 | -5 | -52* | 11 | 5
Cn1cccc1C1CCCN1CC(=O)Nc1ccc(C(N)=O)cc1 (centres undefined) | -5 | x | x | x | -18
CCOC(=O)N1CCC(NC(=O)CC2C(=O)NCCN2Cc2ccccc2)CC1 (centres undefined) | 6 | 0 | 12 | 1 | 7
CCOc1ccc(N(CC(=O)Nc2cccc(F)c2)S(=O)(=O)c2c(C)noc2C)cc1 | 5 | -4 | -34* | 5 | 4
COc1ccc(S(=O)(=O)N2CCN(C(=O)c3c(C)nn(-c4ccccc4)c3Cl)CC2)cc1 | -15 | -1 | -8 | 2 | 0
CC(C)CN1C(=O)C(=O)N(CC(=O)NC2CCCc3ccccc32)C1=O (centres undefined) | 5 | -4 | -2 | 1 | 4
COc1cc(-c2ccc3oc(-c4ccsc4)c(C#CC4(O)CCCCC4)c3c2)cc(OC)c1OC | 36* | x | x | x | 77
CCOc1ccccc1C1C(C(=O)Nc2ccccc2)=C(C)Nc2nc(SCC(=O)c3ccc(C)cc3)nn21 (centres undefined) | -10 | -2 | 7 | 2 | x
Cc1ccc2c(c1)N(Cc1ccncc1)C(=O)C(C)O2 (centres undefined) | 2 | -10 | -34* | 2 | 7
CCN(CC)CCCn1c2c(c(SCC(=O)Nc3nccs3)nc1=O)CCC2 | 0 | 0 | -56* | 2 | 7
O=C(NCCc1ccccn1)c1cccc(S(=O)(=O)N2CCc3ccccc32)c1 | -11 | -3 | -36* | 9 | -4
CCOc1ccc(NC(=S)N2CCC(C(=O)c3ccc(F)cc3)CC2)cc1 | -6 | x | x | x | 3
O=S(=O)(Nc1ccc(Br)cn1)c1ccc2ccccc2c1 | -17 | 7 | 3 | -4 | -23
